Structures can show the parent of a compound that is named as a salt.
Each compound was assayed on Danio rerio larvae (5 dpf) (assay: startle (activity period 16 minus period 15, 20-s interval sound) minus DMSO control (percentage points); higher = stronger startle response than DMSO larvae). Conditions: 10 µM; exposure time: 3 h pre-incubation + 3 h imaging.
Procedure: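 Wild-type 5 dpf zebrafish larvae (n=48 per drug, 96-well plates, 28.5 °C) were exposed to Tocris FDA-approved library compounds at 10 µM (0.1% DMSO) for 3 h before and 3 h during imaging. Images were taken every 6 s during visual (moving coloured lines) and acoustic stimuli, and larvae were tracked with the DeepLabCut-based Z-LaP Tracker. Each behavioural measure is the treated-group mean minus the DMSO vehicle control mean (n=844), in percentage points. This mapping covers compounds with 4-character plate codes.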
For Clc1ccc(COC(Cn2ccnc2)c2ccc(Cl)cc2Cl)c(Cl)c1 (stereo not given) [Miconazole nitrate], the startle was 5.64. CN1CC[C@@H](NC(=O)Nc2ccc(C#N)cc2)C[C@@H]1c1nc2ccccc2[nH]1 showed a startle of -4.15. Cc1nc(Nc2ncc(C(=O)Nc3c(C)cccc3Cl)s2)cc(N2CCN(CCO)CC2)n1 [Dasatinib] was tested, and the startle was -0.00442. Cc1c(-c2ccc(O)cc2)n(Cc2ccc(OCCN3CCCCCC3)cc2)c2ccc(O)cc12 [Bazedoxifene acetate] was tested, and the startle was -3.07. With C=C1[C@H](CO)[C@@H](O)C[C@@H]1n1cnc2c(=O)[nH]c(N)nc21 [Entecavir] the startle was 3.99. Cc1nnc(C(C)C)n1C1C[C@H]2CC[C@@H](C1)N2CC[C@H](NC(=O)C1CCC(F)(F)CC1)c1ccccc1 (stereo in doubt) [Maraviroc] showed a startle of -4.84. Compound CN1CCC[C@@H]1Cc1c[nH]c2ccc(CCS(=O)(=O)c3ccccc3)cc12 [Eletriptan hydrobromide] has a startle of 0.814. For NC(=O)c1ncn([C@@H]2O[C@H](CO)[C@@H](O)[C@H]2O)n1 [Ribavirin], the startle was 2.04. In the case of CC(C)n1c(/C=C/C(O)CC(O)CC(=O)O)c(-c2ccc(F)cc2)c2ccccc21 (stereo not given) [Fluvastatin sodium], the startle is reported as 3.68. Compound CCCc1nc2c(C)cc(-c3nc4ccccc4n3C)cc2n1Cc1ccc(-c2ccccc2C(=O)O)cc1 [Telmisartan] has a startle of 2.86. In the case of CC(=O)O[C@]1(C(C)=O)CC[C@H]2[C@@H]3C=C(C)C4=CC(=O)CC[C@]4(C)[C@H]3CC[C@@]21C [Megestrol Acetate], the startle is reported as -12.5. For Nc1ncn([C@H]2C[C@H](O)[C@@H](CO)O2)c(=O)n1 [Decitabine], the startle was -1.27. CC(C)(C)NC(=O)[C@@H]1C[C@@H]2CCCC[C@@H]2CN1C[C@@H](O)[C@H](Cc1ccccc1)NC(=O)[C@H](CC(N)=O)NC(=O)c1ccc2ccccc2n1 [Saquinavir mesylate] showed a startle of 0.811. CN1CCN(CCCN2c3ccccc3Sc3ccc(Cl)cc32)CC1 [Prochlorperazine dimaleate] gave a startle of -8.12. In the case of CC(=O)S[C@@H]1CC2=CC(=O)CC[C@]2(C)[C@H]2CC[C@@]3(C)[C@@H](CC[C@@]34CCC(=O)O4)[C@H]12 [Spironolactone], the startle is reported as 2.27. CCCCCOC(=O)Nc1nc(=O)n([C@@H]2O[C@H](C)[C@@H](O)[C@H]2O)cc1F [Capecitabine] gave a startle of 1.06. With Brc1c(NC2=NCCN2)ccc2nccnc12 the startle was -5.57. For CC(=O)O[C@H]1C(=O)[C@@]2(C)[C@H]([C@H](OC(=O)c3ccccc3)[C@]3(O)C[C@H](OC(=O)[C@H](O)[C@@H](NC(=O)c4ccccc4)c4ccccc4)C(C)=C1C3(C)C)[C@]1(OC(C)=O)CO[C@@H]1C[C@@H]2O [Taxol], the startle was 1.37. With CC(C)N(CCCCOCC(=O)NS(C)(=O)=O)c1cnc(-c2ccccc2)c(-c2ccccc2)n1 [Selexipag] the startle was 1.3. For CCCCC(=O)N(Cc1ccc(-c2ccccc2-c2nnn[nH]2)cc1)[C@H](C(=O)O)C(C)C [Valsartan], the startle was 0.232. CC(C)[C@H]1CC[C@H](C(=O)N[C@H](Cc2ccccc2)C(=O)O)CC1 [Nateglinide] showed a startle of 3.17. Work on CCOC(=O)c1ncn2c1CN(C)C(=O)c1cc(F)ccc1-2 [Flumazenil] yielded a startle of -0.637. With CCc1c2c(nc3ccc(OC(=O)N4CCC(N5CCCCC5)CC4)cc13)-c1cc3c(c(=O)n1C2)COC(=O)[C@]3(O)CC the startle was 0.964. CC(C)C(=O)Nc1ccc([N+](=O)[O-])c(C(F)(F)F)c1 [Flutamide] was tested, and the startle was -5.6. With CCc1ccc(CCOc2ccc(CC3SC(=O)NC3=O)cc2)nc1 (stereo not given) [Pioglitazone hydrochloride] the startle was -4.69. COC(=O)C1=C(C)NC(C)=C(C(=O)OC(C)C)C1c1cccc2nonc12 (stereo not given) [Isradipine] was tested, and the startle was -8.8. O=C(O)c1cc(/N=N/c2ccc(S(=O)(=O)Nc3ccccn3)cc2)ccc1O [Sulfasalazine] gave a startle of -1. With Cc1ccccc1C(=O)Nc1ccc(C(=O)N2CCCC(O)c3cc(Cl)ccc32)c(C)c1 (stereo not given) [Tolvaptan] the startle was 4.33. For O=C(O[C@@H]1C[C@@H]2C[C@H]3C[C@H](C1)N2CC3=O)c1c[nH]c2ccccc12 [Dolasetron mesylate], the startle was 0.504. With COc1cc2ncnc(Nc3ccc(F)c(Cl)c3)c2cc1OCCCN1CCOCC1 [Iressa] the startle was -1.42. With CCCCC1=NC2(CCCC2)C(=O)N1Cc1ccc(-c2ccccc2-c2nnn[nH]2)cc1 [Irbesartan] the startle was 3.4. With Nc1nc2[nH]cc(CCc3ccc(C(=O)N[C@@H](CCC(=O)O)C(=O)O)cc3)c2c(=O)[nH]1 [Pemetrexed] the startle was -5.08. In the case of CCCc1nc(C(C)(C)O)c(C(=O)O)n1Cc1ccc(-c2ccccc2-c2nnn[nH]2)cc1 [Olmesartan], the startle is reported as 8.5. Compound CN(C)CC/C=C1/c2ccccc2COc2ccc(CC(=O)O)cc21 [Olopatadine hydrochloride] has a startle of 1.07. Nc1cc(N2CCCCC2)nc(N)[n+]1[O-] [Minoxidil] was tested, and the startle was -1.64. CCCCNc1cc(C(=O)O)cc(S(N)(=O)=O)c1Oc1ccccc1 [Bumetanide] was tested, and the startle was 3.28. For OCCOCCN1CCN(C2=Nc3ccccc3Sc3ccccc32)CC1 [Quetiapine hemifumarate], the startle was -0.888. With NS(=O)(=O)Cc1noc2ccccc12 [Zonisamide] the startle was 5.14. For CCOC(=O)C1=C(COCCN)NC(C)=C(C(=O)OC)C1c1ccccc1Cl (stereo not given) [Amlodipine besylate], the startle was 0.141. Cc1cc(C2CCCCC2)n(O)c(=O)c1 [Ciclopirox] showed a startle of -8.19.

— the supplement of paper PMC9950053
